From PubChem BioAssay (Tox21)
Values joined by “and” are separate entries in the source; they are usually repeats but may differ in a detail not shown here. Equal entries are not always repeated. Records with an inconclusive call do not appear. Active and inactive are the calls of the source. Unless noted, the call rests on the fitted dose curve.

How the values were obtained:
[1] = Nuclear factor erythroid 2-related factor 2/antioxidant responsive element (Nrf2/ARE) small molecule agonists: luciferase reporter gene qHTS assay in human keratinocytes (AID 1919969); further: nearly all actives have a fitted effect of over 35% in size; further: potency means the concentration at half of the fitted maximal effect
[2] = molecular target: Gonadotropin-releasing hormone receptor (Homo sapiens) (UniProt P30968); test: Human gonadotropin-releasing hormone receptor (GnRHR) small molecule agonists, calcium flux assay in GnRHR-HEK293 cells (AID 1920063); further: nearly all actives have a fitted effect of over 35% in size; further: potency means the concentration at half of the fitted maximal effect
Gonadotropin-releasing hormone receptor (Homo sapiens), sequence (P30968 whole entry, looked up): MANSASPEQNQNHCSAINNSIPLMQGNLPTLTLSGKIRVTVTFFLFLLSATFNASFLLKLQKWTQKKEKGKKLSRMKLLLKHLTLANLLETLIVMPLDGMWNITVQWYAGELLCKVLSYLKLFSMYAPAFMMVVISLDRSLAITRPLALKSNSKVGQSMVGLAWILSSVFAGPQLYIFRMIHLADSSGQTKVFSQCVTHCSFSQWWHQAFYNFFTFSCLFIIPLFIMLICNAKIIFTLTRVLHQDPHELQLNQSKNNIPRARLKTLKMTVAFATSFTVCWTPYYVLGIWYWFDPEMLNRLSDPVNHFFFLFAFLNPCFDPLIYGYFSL
Summary of the method: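 Agonist mode: compounds at 15 concentrations, in triplicate, went onto calcium dye-loaded GnRHR-HEK293 cells. Intracellular calcium was then followed as 480/540 nm fluorescence at 1 s intervals over 3 min.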

[3] = molecular target: KiSS-1 receptor (Homo sapiens) (UniProt Q969F8); test: Human kisspeptin (KISS1R) small molecule agonists, calcium flux assay in KISS1R-HEK293 cells (AID 1920064; active means well fitted activation curve with a large enough effect in the repeat runs; further: potency means the concentration at half of the fitted maximal effect)
KiSS-1 receptor (Homo sapiens), sequence (Q969F8 whole entry, looked up): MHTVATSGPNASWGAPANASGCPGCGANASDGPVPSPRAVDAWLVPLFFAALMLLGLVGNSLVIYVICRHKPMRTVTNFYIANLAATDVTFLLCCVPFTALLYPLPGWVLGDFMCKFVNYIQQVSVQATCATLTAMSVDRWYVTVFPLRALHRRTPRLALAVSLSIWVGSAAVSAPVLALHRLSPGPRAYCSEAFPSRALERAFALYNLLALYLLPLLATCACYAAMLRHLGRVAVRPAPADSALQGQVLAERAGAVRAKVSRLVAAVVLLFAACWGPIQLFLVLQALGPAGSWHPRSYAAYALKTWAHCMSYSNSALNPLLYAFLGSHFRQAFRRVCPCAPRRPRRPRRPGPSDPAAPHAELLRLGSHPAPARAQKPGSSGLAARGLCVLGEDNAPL
Summary of the method: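 Agonist mode: intracellular calcium rise tracked at 1 s intervals over 3 min (480/540 nm) immediately after compound addition to dye-loaded KISS1R-HEK293 stable cells. Each compound tested at 15 concentrations in triplicate.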

[4] = G protein-coupled receptor (GPCR) small molecule agonists, calcium flux assay: HEK293 wild type cell line counter screen (AID 1920065); further: potency means the concentration at half of the fitted maximal effect
Summary of the method: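 Calcium flux counter screen: compound added in agonist mode at 15 concentrations in triplicate to dye-loaded parental HEK293 cells. Fluorescence (480/540) read kinetically for 3 min; ATP served as positive control.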

[5] = p53 small molecule agonists, cell-based qHTS assay with human liver microsomes (AID 1963577)
Summary of the method: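 p53RE-bla cells, 4,000/well, compound added after 5 h, with human liver microsomes 0.5 mg/mL and NADPH 0.5 mg/mL final; 16 h at 37 C, then LiveBLAzer 2 h RT, fluorescence.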

[6] = p53 small molecule agonists, cell-based qHTS assay with human liver microsomes: qHTS cell viability counter screen (AID 1963579); further: nearly all actives have a fitted effect of over 45% in size; further: potency means the concentration at half of the fitted maximal effect
Summary of the method: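 p53RE-bla cells, 4,000/well, dosed 5 hours after plating, with human liver microsomes (0.5 mg/mL final) plus NADPH (0.5 mg/mL final), 16 hours at 37 C. Viability read as CellTiter-Glo luminescence after 30 min at room temperature.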

[7] = p53 small molecule agonists, cell-based qHTS assay with rat liver microsomes: qHTS cell viability counter screen (AID 1963580); further: nearly all actives have a fitted effect of over 45% in size
Summary of the method: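 Rat liver microsome (0.5 mg/mL final) and NADPH (0.5 mg/mL final) co-incubation with compounds for 16 h at 37 C on HCT-116 p53RE-bla cells; cytotoxicity taken from intracellular ATP luminescence.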

[8] = p53 small molecule agonists, cell-based qHTS assay (AID 1963582; active means well fitted activation curve with a large enough effect in the signal ratio in the repeat runs, not every such curve was filed as active; the % refers to the signal ratio; further: potency means the concentration at half of the fitted maximal effect)
Summary of the method: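 Read-out is beta-lactamase FRET fluorescence after 2 h at room temperature with LiveBLAzer B/G substrate. p53 response element-bla cells were treated 16 h at 37 C with compounds in DMSO, added 5 h after seeding.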

[9] = molecular target: 5-hydroxytryptamine receptor 2A (Homo sapiens) (UniProt P28223); test: 5-hydroxytryptamine receptor 2A (HTR2A) small molecule antagonists, cell-based qHTS assay (AID 1963586); further: nearly all actives have a fitted effect of over 45% in size; further: potency means the concentration at half of the fitted maximal effect
5-hydroxytryptamine receptor 2A (Homo sapiens), sequence (P28223 whole entry, looked up): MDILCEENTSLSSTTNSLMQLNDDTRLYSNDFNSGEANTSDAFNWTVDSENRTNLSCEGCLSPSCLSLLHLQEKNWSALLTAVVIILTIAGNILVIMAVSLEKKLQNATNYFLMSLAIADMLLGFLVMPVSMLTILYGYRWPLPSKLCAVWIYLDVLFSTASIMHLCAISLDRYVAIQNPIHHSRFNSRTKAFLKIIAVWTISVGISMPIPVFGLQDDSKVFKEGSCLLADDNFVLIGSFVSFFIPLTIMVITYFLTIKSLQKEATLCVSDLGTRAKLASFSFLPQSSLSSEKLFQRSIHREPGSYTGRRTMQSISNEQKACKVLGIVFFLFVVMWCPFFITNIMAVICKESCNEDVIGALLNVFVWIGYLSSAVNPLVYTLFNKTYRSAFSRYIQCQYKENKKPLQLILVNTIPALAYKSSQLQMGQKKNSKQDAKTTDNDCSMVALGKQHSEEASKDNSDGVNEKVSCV
Summary of the method: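 CHO cells stably expressing human HTR2A were plated for 18 h at 37 C, then loaded with calcium dye for 1 h. Compounds were preincubated 5 min at room temperature before DOI (4 nM solution) was added. Kinetic fluorescence was read for 3 min.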

[10] = molecular target: Muscarinic acetylcholine receptor M1 (Homo sapiens) (UniProt P11229); test: Cholinergic receptor muscarinic 1 (CHRM1) small molecule antagonists, cell-based qHTS assay (AID 1963588); further: nearly all actives have a fitted effect of over 40% in size; further: potency means the concentration at half of the fitted maximal effect
Muscarinic acetylcholine receptor M1 (Homo sapiens), sequence (P11229 whole entry, looked up): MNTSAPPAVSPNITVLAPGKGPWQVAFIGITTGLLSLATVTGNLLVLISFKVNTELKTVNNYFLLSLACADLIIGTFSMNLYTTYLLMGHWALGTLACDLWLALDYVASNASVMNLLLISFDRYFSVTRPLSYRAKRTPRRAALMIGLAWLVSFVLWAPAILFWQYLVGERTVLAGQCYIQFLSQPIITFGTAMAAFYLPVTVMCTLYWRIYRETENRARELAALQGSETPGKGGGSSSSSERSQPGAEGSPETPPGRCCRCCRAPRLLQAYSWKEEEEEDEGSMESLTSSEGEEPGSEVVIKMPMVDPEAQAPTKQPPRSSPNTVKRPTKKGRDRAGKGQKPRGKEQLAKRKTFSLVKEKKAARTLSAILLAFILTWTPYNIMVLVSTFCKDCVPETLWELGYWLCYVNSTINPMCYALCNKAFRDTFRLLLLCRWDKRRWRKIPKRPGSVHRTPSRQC
Summary of the method: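 Compounds were tested at 15 concentrations in three independent runs. Dye-loaded CHRM1-CHO cells were exposed 5 min at room temperature before stimulation by acetylcholine added at 50nM. Intracellular calcium was read kinetically on FDSS for 3 min.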

[11] = molecular target: Muscarinic acetylcholine receptor M1 (Homo sapiens) (UniProt P11229); test: Cholinergic receptor muscarinic 1 (CHRM1) small molecule agonists, cell-based qHTS assay (AID 1963589); further: nearly all actives have a fitted effect of over 35% in size; further: potency means the concentration at half of the fitted maximal effect
Summary of the method: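 Agonist-mode calcium-flux screen: compounds at 15 concentrations, three independent runs, were pin-transferred onto dye-loaded human CHRM1-CHO cells. Fluorescence was then recorded kinetically every second over minutes.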

[12] = cAMP Responsive Elements (CRE) small molecule agonists, cell-based qHTS assay (AID 1963590); further: potency means the concentration at half of the fitted maximal effect
Summary of the method: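 Agonist mode: compound added to CRE-bla HEK 293T cells (2,000/well, 18 h after plating) for 3 h at 37 C/5% CO2. Reporter activity detected via FRET beta-lactamase substrate, 2 h room-temperature loading.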

[13] = molecular target: Beta-2 adrenergic receptor (Homo sapiens) (UniProt P07550); test: Adrenergic beta2 receptor (ADRB2) small molecule antagonists, cell-based qHTS assay (AID 1963592); further: nearly all actives have a fitted effect of over 50% in size; further: potency means the concentration at half of the fitted maximal effect
Beta-2 adrenergic receptor (Homo sapiens), sequence (P07550 whole entry, looked up): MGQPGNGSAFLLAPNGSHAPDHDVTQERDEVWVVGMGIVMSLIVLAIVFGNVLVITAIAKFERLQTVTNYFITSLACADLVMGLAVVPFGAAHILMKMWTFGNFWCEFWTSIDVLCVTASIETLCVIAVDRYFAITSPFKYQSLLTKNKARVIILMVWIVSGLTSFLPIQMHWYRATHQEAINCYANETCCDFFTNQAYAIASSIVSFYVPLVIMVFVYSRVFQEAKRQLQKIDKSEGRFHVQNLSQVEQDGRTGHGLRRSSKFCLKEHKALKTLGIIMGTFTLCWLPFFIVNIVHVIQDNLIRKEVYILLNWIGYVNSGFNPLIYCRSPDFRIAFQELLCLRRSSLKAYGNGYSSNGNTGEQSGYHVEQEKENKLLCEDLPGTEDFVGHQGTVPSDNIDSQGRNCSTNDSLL
Summary of the method: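 Assay format: CHO-ADRB2 cells, 18-20hr seeding at 37C/5% CO2, then compound plus 1nM isoproterenol agonist mix for 0.5hr RT. Homogeneous time-resolved fluorescence cAMP detection after 1hr, expressed as 665/615 nm ratio.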

[14] = molecular target: Beta-2 adrenergic receptor (Homo sapiens) (UniProt P07550); test: Adrenergic beta2 receptor (ADRB2) small molecule agonists, cell-based qHTS assay (AID 1963593);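 further: CHO cells stably overexpressing human ADRB2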
Summary of the method: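 CHO cells stably over-expressing ADRB2 were plated overnight at 37C, then dosed with compounds plus a stimulation mix containing 100uM IBMX and 25uM Ro-20-1724 for 0.5hr at room temperature. cAMP was measured by HTRF competition, 1hr.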

[15] = molecular target: D(2) dopamine receptor (Homo sapiens) (UniProt P14416); test: Dopamine D2 receptor (DRD2) small molecule agonists, cell-based qHTS assay (AID 1963594); further: nearly all actives have a fitted effect of over 35% in size
D(2) dopamine receptor (Homo sapiens), sequence (P14416 whole entry, looked up): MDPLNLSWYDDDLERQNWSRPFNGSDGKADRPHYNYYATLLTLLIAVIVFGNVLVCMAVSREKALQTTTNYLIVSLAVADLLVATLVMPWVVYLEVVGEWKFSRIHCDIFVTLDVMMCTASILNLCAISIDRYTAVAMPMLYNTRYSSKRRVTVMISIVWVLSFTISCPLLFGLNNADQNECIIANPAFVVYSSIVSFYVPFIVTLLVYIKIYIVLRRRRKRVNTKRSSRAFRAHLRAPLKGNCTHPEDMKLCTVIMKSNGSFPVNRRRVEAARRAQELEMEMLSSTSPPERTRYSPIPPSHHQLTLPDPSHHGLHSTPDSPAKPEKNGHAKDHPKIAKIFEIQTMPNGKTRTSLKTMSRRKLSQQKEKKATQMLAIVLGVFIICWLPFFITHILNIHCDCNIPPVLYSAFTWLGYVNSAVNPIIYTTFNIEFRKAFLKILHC
Summary of the method: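 cAMP accumulation in DRD2-HEK293 cells measured by HTRF after 1 h detection; compounds added 10 min before NKH477 (200nM […]) forskolin-analogue stimulation, 30 min at room temperature, with Ro20-1724 present at 0.1 mM final.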

[16] = molecular target: D(2) dopamine receptor (Homo sapiens) (UniProt P14416); test: Dopamine D2 receptor (DRD2) small molecule antagonists, cell-based qHTS assay (AID 1963595; active means well fitted inhibition curve with a large enough effect in the signal ratio in the repeat runs, with a control signal flat; the % refers to the signal ratio; further: potency means the concentration at half of the fitted maximal effect)
Summary of the method: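 In this cell-based antagonist screen, compounds act for 10 min at room temperature before a 30 min challenge with 12 nM quinpirole and 200 nM NKH477. cAMP is quantified by HTRF competition in DRD2-HEK293 cells containing 0.1 mM Ro20-1724.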

[17] = p53 small molecule agonists, cell-based qHTS assay with rat liver microsomes (AID 1963578)
Summary of the method: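 p53RE-bla cells, 4,000/well, pre-incubated 5 h, then given compounds plus rat liver microsomes (0.5 mg/mL final) and NADPH (0.5 mg/mL final). Incubation 16 h at 37 C; beta-lactamase reporter read by LiveBLAzer fluorescence after 2 h at room temperature.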

[18] = p53 small molecule agonists, cell-based qHTS assay: qHTS cell viability counter screen (AID 1963581); further: nearly all actives have a fitted effect of over 45% in size
Summary of the method: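 Counter screen read by CellTiter-Glo luminescence (ATP content, 30 min at room temperature), run in the same wells as the beta-lactamase reporter read. HCT-116 p53RE-bla cells saw compounds for 16 h at 37 C.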

[19] = molecular target: 5-hydroxytryptamine receptor 2A (Homo sapiens) (UniProt P28223); test: 5-hydroxytryptamine receptor 2A (HTR2A) small molecule agonists, cell-based qHTS assay (AID 1963587); further: nearly all actives have a fitted effect of over 30% in size; further: potency means the concentration at half of the fitted maximal effect
Summary of the method: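 Kinetic calcium-flux fluorescence (2 min, 1 sec intervals) after compound addition in agonist mode. HTR2A-CHO cells were cultured 18 h, then dye-loaded 1 h at 37 C.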

[20] = cAMP Responsive Elements (CRE) small molecule antagonists, cell-based qHTS assay (AID 1963591; active means well fitted inhibition curve with a large enough effect in the signal ratio in the repeat runs, not every such curve was filed as active; the % refers to the signal ratio)
Summary of the method: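 Antagonist mode: compounds are added alongside the adenylyl cyclase activator NKH477 (0.25 uM final) to CRE-bla HEK293T cells for 3 h. LiveBLAzer FRET substrate, 2 h at room temperature, reports bla expression.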

Measured: Potency

CCCCCCCCCCCCCCCCC(C(=O)O)C(O)(CC(=O)O)C(=O)O (centres undefined)
active: [9] 13 µM
not listed: [17] | [18] | [19] | [20]
inactive: all other assays above

COc1ccc(S(=O)(=O)Nc2nnc(CC(C)C)s2)cc1
not listed: [5] | [9]
inactive: all other assays above

c1ccc(Cc2ccccc2)cc1
not listed: [5] | [14] | [18]
inactive: all other assays above

C[C@@H]1C[C@H]2[C@@H]3C[C@H](F)C4=CC(=O)C(Cl)=C[C@]4(C)[C@@]3(F)[C@@H](O)C[C@]2(C)[C@@]1(O)C(=O)CO
not listed: [5] | [10] | [14]
inactive: all other assays above

CC(C)CCCCCCCOC(=O)c1ccc(C(=O)OCCCCCCCC(C)C)c(C(=O)OCCCCCCCC(C)C)c1
active: [1] 24 µM | [6] 16 µM
not listed: [7] | [11] | [14] | [17]
inactive: all other assays above

O=[N+]([O-])c1cc(N(CCO)CCO)ccc1NCCO
not listed: [13] | [14] | [15] | [16] | [17]
inactive: all other assays above

CCCCN(CCCC)CC(O)c1cc(Cl)cc2c1-c1ccc(Cl)cc1/C2=C/c1ccc(Cl)cc1 (centres undefined)
not listed: [8] | [12] | [13] | [14] | [17] | [20]
inactive: all other assays above

CCCCCCCCCCCCOCCOS(=O)(=O)O
active: [2] 38.9 µM
not listed: [6] | [7] | [9] | [12] | [18] | [19] | [20]
inactive: all other assays above

COC(=O)C1=C(C)NC(C)=C(C(=O)O[C@@H]2CCCN(Cc3ccccc3)C2)[C@@H]1c1cccc([N+](=O)[O-])c1
not listed: [5] | [12]
inactive: all other assays above

Oc1ccc(Cl)cc1C1CCCC1
active: [6] 36.3 µM | [16] 61.1 µM
not listed: [10] | [12] | [14] | [17] | [18] | [19] | [20]
inactive: all other assays above

Nc1ccc(N)c2ccccc12
active: [1] 7.69 µM | [19] 7.75 µM
inactive: [2] | [3] | [4] | [5] | [17] | [8] | [10] | [12] | [20] | [16]

CNS(=O)(=O)c1cc(C(=O)N2CCC(CCN3C4CCC3CC(n3c(C)nc5ccccc53)C4)(c3cccc(F)c3)CC2)c(Cl)cc1F (centres undefined)
not listed: [5] | [8] | [10] | [12] | [20]
inactive: all other assays above

CC[N+](C)(CC)CC
not listed: [17] | [19]
inactive: all other assays above

Nc1ccc2cc3ccc(N)cc3nc2c1
active: [1] 1.54 µM and 6.68 µM | [2] 38.9 µM and 16.9 µM | [3] 49 µM and 23.9 µM | [4] 38.9 µM and 16.9 µM | [8] 1.82 µM | [19] 19.5 µM and 19 µM | [11] 43.6 µM and 23.9 µM
not listed: [12] | [13] | [14] | [17] | [20]
inactive: all other assays above

NC(=O)c1cc[n+](CC2=C(C(=O)[O-])N3C(=O)[C@@H](NC(=O)Cc4cccs4)[C@H]3SC2)cc1
not listed: [5] | [8] | [14] | [15] | [17]
inactive: all other assays above

C[C@H]1[C@@H](c2ccccc2)NC(=O)N1C
not listed: [5] | [8] | [14] | [17]
inactive: all other assays above

COc1cc(C)cc(O)c1
not listed: [5] | [8] | [17] | [20]
inactive: all other assays above

CN(C)CCOc1ccccc1Cc1ccccc1
active: [9] 0.326 µM | [10] 1.45 µM | [13] 33.5 µM
not listed: [5] | [8] | [14] | [17]
inactive: all other assays above

S=c1[nH]c2ccccc2s1
active: [1] 21.7 µM | [12] 48.6 µM
inactive: [2] | [3] | [4] | [17] | [7] | [19] | [11]

CN(C)CCOc1ccc(/C(=C(/CCCl)c2ccccc2)c2ccccc2)cc1
active: [6] 30.3 µM | [19] 40.9 µM | [13] 57.2 µM | [16] 57.2 µM
inactive: [1] | [2] | [3] | [4] | [17] | [10] | [11]

CC(C)n1nc(-c2cc3cc(O)ccc3[nH]2)c2c(N)ncnc21
not listed: [5] | [7] | [12] | [20]
inactive: all other assays above

CO[Si](C)(OC)OC
not listed: [5] | [8] | [12] | [14] | [16] | [17]
inactive: all other assays above

CCC(C)(C)c1ccc(CC(C)CN2C[C@@H](C)O[C@@H](C)C2)cc1 (some centres undefined)
active: [10] 3.65 µM
not listed: [5] | [6] | [14] | [16]
inactive: all other assays above

CCCC(CC)CCCCCCCN (centres undefined)
active: [9] 24.2 µM | [19] 44.7 µM | [10] 4.84 µM
not listed: [5] | [12] | [14] | [17]
inactive: all other assays above

CN(C)c1ccc(O)c2c1C[C@H]1C[C@H]3[C@H](N(C)C)C(=O)C(C(N)=O)=C(O)[C@@]3(O)C(=O)C1=C2O
not listed: [5] | [8] | [14] | [17]
inactive: all other assays above

Cc1cccc(C)c1NC(=O)CN(CC(=O)O)CC(=O)O
not listed: [5] | [8] | [14] | [17]
inactive: all other assays above

O=[N+]([O-])c1ccc(O/N=C/c2cc(Br)c(O)c(Br)c2)c([N+](=O)[O-])c1
inactive: [2] | [3] | [4] | [17] | [7] | [19] | [13] | [15] | [16]
active: [1] 60.8 µM
